Screening data as filed in PubChem BioAssay.
nsP2pro inh = CHIKV nsP2 protease inhibition, primary qHTS | Q8JUX6 | FRET peptide cleavage, nsP2pro, fluorescence 1 h | Potency, µM (series often up to 24.9 µM), for the others: at the top dose activity change, negative = inhibition, actives largely listed as inhibitors | actives 1.1% (n = 31,000); further: nearly all actives have a fitted effect of over 60% in size
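FRET cleavage of 2.5 uM peptide 2 by 150 nM CHIKV protease domain at pH 8.0 (Tris, Tween 20). Compounds at 7 concentrations (up to 25 uM) preincubated 15 min. Fluorescence read after 1 h at room temperature.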
nsP2 cell sec = cell-based CHIKV nsP2 protease inhibition, secondary. shares compounds with nsP2pro inh. cell-based CHIKV nsP2 protease reporter assay. Potency, µM (titrated, usually from 51.1 µM), inactives show at the top dose activity change, negative = inhibition, actives largely listed as inhibitors. actives 10% (n = 450). AID 1964100; further: nearly all actives have a fitted effect of over 70% in size
Target sequence (Q8JUX6 220-798 limits assumed): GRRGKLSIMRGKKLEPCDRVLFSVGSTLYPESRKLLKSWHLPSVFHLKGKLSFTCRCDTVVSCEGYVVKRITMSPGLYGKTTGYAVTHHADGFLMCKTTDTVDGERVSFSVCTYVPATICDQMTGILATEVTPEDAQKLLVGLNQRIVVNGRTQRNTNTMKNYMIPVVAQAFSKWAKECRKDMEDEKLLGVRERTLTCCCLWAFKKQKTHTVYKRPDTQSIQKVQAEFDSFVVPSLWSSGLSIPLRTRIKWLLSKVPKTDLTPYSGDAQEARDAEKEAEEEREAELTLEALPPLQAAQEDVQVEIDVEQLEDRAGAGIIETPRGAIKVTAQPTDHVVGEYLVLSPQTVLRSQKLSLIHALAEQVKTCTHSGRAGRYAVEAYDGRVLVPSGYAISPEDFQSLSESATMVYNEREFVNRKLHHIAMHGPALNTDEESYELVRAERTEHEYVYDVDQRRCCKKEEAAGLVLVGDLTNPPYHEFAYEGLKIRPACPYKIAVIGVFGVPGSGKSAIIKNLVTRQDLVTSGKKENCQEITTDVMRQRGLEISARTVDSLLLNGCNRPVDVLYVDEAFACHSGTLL
CHIKV NSP2 FL = selectivity test for CHIKV nsP2 protease inhibitors: full-length NSP2; Potency, µM (titrated, usually from 50.7 µM), without a hit: at the top dose activity change, negative = inhibition, actives largely listed as inhibitors; shares compounds with nsP2pro inh; AID 1964101; Full-length CHIKV NSP2 protease enzymatic counterscreen; actives 39% (n = 410); further: nearly all actives have a fitted effect of over 65% in size
Furin counterscr = inhibits human furin in a CHIKV nsP2 protease selectivity counterscreen; shares compounds with nsP2pro inh; actives 6% (n = 410); Potency, µM (top dose mostly 50.6 µM), for the others: at the highest dose activity change, negative = inhibition, most hits filed as inhibitors; Recombinant human furin enzymatic counterscreen, fluorogenic substrate
NS23 peptide cs = blocks CHIKV nsP2 protease cleavage of endogenous NS2/3 peptide. shares compounds with nsP2pro inh. Purified CHIKV nsP2 protease, endogenous NS2/3 peptide cleavage. Potency, µM (top dose mostly 51 µM), for inactives: at the highest dose activity change, negative = inhibition, hits mostly inhibitors. actives 34% (n = 410). AID 1964103; further: nearly all actives have a fitted effect of over 55% in size
Papain counter = inhibits papain in a CHIKV nsP2 protease selectivity counterscreen; shares compounds with nsP2pro inh; purified papain protease activity, enzymatic inhibition; Potency, µM (top dose mostly 51 µM), without a hit: at the top dose activity change, negative = inhibition, most hits filed as inhibitors; actives 5% (n = 410); AID 1964104
nsP2pro confirm = confirmation of CHIKV nsP2 protease inhibitors. AID 1964105. shares compounds with nsP2pro inh. Potency, µM (series often up to 25.5 µM), inactives show top-dose activity change, negative = inhibition, actives largely listed as inhibitors. CHIKV nsP2 protease enzymatic activity, qHTS. actives 43% (n = 410); further: nearly all actives have a fitted effect of over 75% in size
HCV NS3 counter = inhibits HCV NS3/4A protease in an nsP2pro selectivity counterscreen | shares compounds with nsP2pro inh | HCV NS3/4A protease biochemical counterscreen | Potency, µM (series often up to 50.9 µM), actives largely listed as inhibitors | actives 20% (n = 410) | AID 1964106; further: nearly all actives have a fitted effect of over 55% in size
Numbers without * were called inactive; i = inactive; ? = inconclusive; ! = repeats disagree; [ ] = another dose, or the depositor's remark. Only a selection was taken, and hits are over-represented in it overall. The call rests on the fitted dose curve. On the % scale 0 is the no-effect control and ±100 the full control effect; potency means the concentration at half of the fitted maximal effect.

SMILES | nsP2pro inh | others
CCN(CC)C(=O)[C@@H]1CCC[C@@H](NC(=O)c2ccc(OC)cc2)CN(C)C(=O)C1 | i
CC(=O)O[C@@H]1[C@@H](OC(=O)/C=C/c2ccccc2)[C@H](C)O[C@@H](O[C@H]2[C@@H]3C=CO[C@@H](O[C@@H]4O[C@H](CO)[C@@H](O)[C@H](O)[C@H]4O)[C@@H]3[C@@]3(CO)O[C@@H]23)[C@@H]1OC(C)=O | -10%[10 µM]
C/C(=C1\CCOC(=O)S1)N(C=O)Cc1cnc(C)nc1N | 5%
COc1ccccc1NC(=O)C1=C(C)Nc2ncnn2C1c1ccc[nH]1 (stereo not drawn) | 8.9µM* | nsP2 cell sec=5%
O=C(c1ccc2ccccc2n1)N1CCC(n2cc(-c3nc(-c4ccccc4)no3)nn2)C1 (stereo not drawn) | i
CC(=O)Nc1ccc(S(=O)(=O)Nc2cccc3cccnc23)cc1 | i
COCC(=O)NCCc1nc2ccccc2n1CCOc1ccc(C)cc1 | -5%
CN1CCN(c2cc(-c3nc(Nc4ccc(F)c(F)c4)c4ccccc4n3)ccn2)CC1 | 3%
COc1ccc(C)c2sc(N(Cc3cccnc3)C(=O)COc3ccccc3)nc12 | -11%
COC(=O)c1ccc(N2CCN(S(=O)(=O)c3ccc4c(c3)CC(=O)N4)CC2)cc1 | i
Cc1ccc(S(=O)(=O)c2cnc(SCC(=O)Nc3ccc4c(c3)OCCO4)[nH]c2=O)cc1Cl | 35%
COc1ccc(-c2cc([C@H]3CN4CC[C@H]3C[C@@H]4CNC(=O)NC3CCCCC3)n(C)n2)cc1 | 12%
C=C1CCC2C(C(C)(C)O)CCC2(C)CC(O)C(=C)CCC1O (stereo not drawn) | 4%
CC(=O)c1ccc(-n2c(CCC(=O)O)ccc2-c2cccs2)cc1 | 10%
O=C(O)c1cccc(-c2noc(-c3ccccc3Cl)n2)c1 | 3%
CCc1ccc(NS(=O)(=O)c2ccc3[nH]c4c(c3c2)CCCCCC4)cc1 | -19%
Nc1cccc(S(=O)(=O)Nc2cnccc2C(=O)Nc2nc(-c3ccccc3)cs2)c1 | i
O=C(NCC(=O)N1CCCC1)Nc1ccc2cnccc2c1 | 0%
CN(C)CC1CCOC1(c1ccccc1)c1ccccc1 (stereo not drawn) | -4%[10 µM]
Cc1ccc(CNc2ncnc3ccc(-c4sc(C)nc4C)cc23)o1 | -4%
O=C(Nc1ccc(S(=O)(=O)Nc2nccs2)cc1)C1CCC2(CCC2)CC1 | -6%
O=C1c2ccccc2NC(c2ccc(-c3ccc(-c4ccccc4)cc3)o2)N1O (stereo not drawn) | i
CN1CC(C(=O)N2CCN(Cc3ccccc3)CC2)NC1=O (stereo not drawn) | -3%[39.2 µM]
COC(=O)C1=C(C)NC(C)=C(C(=O)OC(C)C)C1c1cccc2nonc12 (stereo not drawn) | -2%
CCOC(=O)c1ccc(O)c2ncc(-c3ccc(C(=N)N)cc3)cc12 | i
SMILES | nsP2pro inh | others
CCOC(=O)c1[nH]c2c(c1C)CCC(c1ccco1)C2 (stereo not drawn) | -2%
Cc1nc(C2CCCN2Cc2ccc(-c3ccn[nH]3)o2)cs1 (stereo not drawn) | 8.9µM* | nsP2 cell sec=14%;CHIKV NSP2 FL=?;Furin counterscr=-3%;NS23 peptide cs=?;Papain counter=-6%;nsP2pro confirm=?;HCV NS3 counter=?
CS(=O)(=O)CCNCc1ccc(-c2ccc3ncnc(Nc4ccc(OCc5cccc(F)c5)c(Cl)c4)c3c2)o1 | 75%
O=C(Cc1ccccc1)Nc1sc2c(c1C(=O)Nc1ccc(Cl)cc1)CCCC2 | ? | nsP2 cell sec=?;CHIKV NSP2 FL=-21%;Furin counterscr=-4%;NS23 peptide cs=6.5µM*;Papain counter=-5%;nsP2pro confirm=4µM*;HCV NS3 counter=i
C[C@H](C(=O)NC1CCCC1)N(C(=O)Cn1nnc(-c2ccc3c(c2)OCO3)n1)C1CCCCC1 | 4%
COc1cccc(NC(=S)N2CCN(c3ccc(C(F)(F)F)cc3[N+](=O)[O-])CC2)n1 | -19%
O=C(c1ccc2c(c1)ncn2-c1ccc(C(F)(F)F)cc1)N1CCCCC1 | i
C=C1CC2C3(C)C(O)CC(=O)C(C)(C)C3C(O)C(OC(C)=O)C2(C)C2C(=O)OC(C)(C(=O)OC)C(=O)C12C (stereo not drawn) | -9%[10 µM]
CN1CCN(c2cnc3c(O)ccc(C(=O)O)c3c2)CC1 | i
Cc1cc(C)nc(NC(=S)N2CCN(c3ccc4cnccc4c3)CC2)c1 | -2%
O=C(O)[C@@H](O)[C@H](O)[C@H](O)[C@@H](O)C(=O)O | -2%
CC(C)(C)OC(=O)N1CCC(c2c(C(=O)NCCc3ccccc3)cnn2-c2ccc(F)cc2F)CC1 | 4%
CCCCCCCCCC(=O)O | -16%
O=C(Nc1ccc2nc(SCC(=O)N3CCc4ccccc43)sc2c1)c1cccc(Cl)c1 | -16%
COc1cccc(-c2nc3cc(NC(=O)c4ccc(C)c([N+](=O)[O-])c4)ccc3o2)c1 | -7%
CS(=O)(=O)c1ncc(Cl)c(C(=O)N2CCN(c3cccc(Cl)c3)CC2)n1 | 1.6µM* | nsP2 cell sec=1.5µM*;CHIKV NSP2 FL=5.8µM*;Furin counterscr=4%;NS23 peptide cs=8.2µM*;Papain counter=-3%;nsP2pro confirm=4.5µM*;HCV NS3 counter=i
Cc1ccc(C(=O)N2CCN(c3ccc([N+](=O)[O-])cc3)CC2)cc1Cl | -6%
CC(C(=O)O)c1ccc(CC2CCCC2=O)cc1 (stereo not drawn) | -2%
CC1C2=CC(=O)OC2(O)CC2C1C(OC(=O)c1ccccc1)C(OC(=O)c1ccccc1)C1(O)C2(C)CCC(O)C1(C)C(=O)O (stereo not drawn) | 2.3µM* | nsP2 cell sec=-3%[17.6 µM];CHIKV NSP2 FL=-3%[17.3 µM];Furin counterscr=11%[17.3 µM];NS23 peptide cs=3%[17.2 µM];Papain counter=-5%[17.2 µM];nsP2pro confirm=-11%[8.62 µM];HCV NS3 counter=i
N#CC1=C2SCN(C3CCCCC3)CN2C(=O)CC1c1ccc(Cl)cc1 (stereo not drawn) | 72%
CC(=O)c1c(C)oc2c1cc(NS(=O)(=O)c1c(C)cc(C)cc1C)c1ccccc12 | -27%
CCn1cc(-c2cccc(C(F)(F)F)c2)c2sc(C(N)=NC3CCS(=O)(=O)CC3)cc2c1=O | 37%
